{
  "source": "PubChem BioAssay AID1236",
  "about": "(Emory University Molecular Libraries Screening Center, 2008)",
  "note": "Out of some 220,000 compounds screened, about 800 (0.36%) were called active. This is one part of a sample in which actives are shown more often than they occur. Values without a mark were called inactive.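 Rule for the calls: active = inhibition above about 50% (limit read from the data); inactive = the rest.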",
  "data": [
    {"test_system": "calpain II (m-calpain), Sus scrofa", "assay": "inhibitors of pig calpain II, primary screen, biochemical, fluorogenic peptide substrate, 1536-well (AID 1236)", "conditions": "purified calpain II, 30 min, at 16 µM, hits give high values", "values": [
      {"smiles": "COc1cc(C(=O)NCc2ccc(-n3cccc3)cc2)cc(OC)c1OC", "inhibition": "8.77%"},
      {"smiles": "CS(=O)(=O)c1ccc2nc(NC(=O)c3ccc(Cl)nc3)sc2c1", "inhibition": "8.84%"},
      {"smiles": "O=C(COC(=O)c1ccc(Cl)nc1)NCc1cccs1", "inhibition": "13.2%"},
      {"smiles": "CCC(C(=O)OCC(=O)Nc1ccc(C(=O)Nc2ccc(OC)cc2)cc1)c1ccccc1", "note": "(stereo not given)", "inhibition": "38%"},
      {"smiles": "CC1(C)OC(=O)C(=CSc2ccc(C(C)(C)C)cc2)C(=O)O1", "inhibition": "-10.7%"},
      {"smiles": "CCOc1cc(/C=N/NC(=O)OC)ccc1OCCSc1ccc(Cl)cc1", "inhibition": "-7.99%"},
      {"smiles": "CC1=NNC(=O)C1CCC(=O)N/N=C(\\C)c1ccc(Cl)cc1", "note": "(stereo not given)", "inhibition": "-20.4%"},
      {"smiles": "COc1cc(N/C=C2\\CC(=O)NC(C)=C2C#N)cc(OC)c1OC", "inhibition": "-145%"},
      {"smiles": "N#CCCCn1c(O)c(N=NC(=O)C(O)c2ccccc2)c2ccccc21", "note": "(stereo not given)", "inhibition": "-3.6%"},
      {"smiles": "Nc1ccccc1Sc1ccc(C(F)(F)F)cc1[N+](=O)[O-]", "inhibition": "87.2% (active)"},
      {"smiles": "CCCOc1ccc(NC(=O)C2OC3OC(C)(C)OC3C3OC(C)(C)OC23)cc1", "note": "(stereo not given)", "inhibition": "-15.2%"},
      {"smiles": "O=[N+]([O-])c1ccc(N2CCSCC2)cc1O", "inhibition": "2.99%"},
      {"smiles": "Cc1c(C(=O)c2cccc([N+](=O)[O-])c2)c2ccccn2c1CCC#N", "inhibition": "10.5%"},
      {"smiles": "CN(C)CCCSc1ccccc1NC(=O)/C=C/c1ccccc1", "inhibition": "-17.5%"},
      {"smiles": "Cc1cc(C)c2nc(-c3cccnc3)cc(C(=O)Nc3ccc(S(=O)(=O)Nc4onc(C)c4C)cc3)c2c1", "inhibition": "55.4% (active)"},
      {"smiles": "CCOC(=O)c1c(C)nn(-c2ncccc2NC(=O)CCC(=O)O)c1C", "inhibition": "10.4%"},
      {"smiles": "CCN(CCCNC(=O)CCn1c(=O)[nH]c2ccsc2c1=O)c1ccccc1", "inhibition": "64.7% (active)"},
      {"smiles": "Cc1ccnc(NC(=O)Cn2ccc([N+](=O)[O-])n2)c1", "inhibition": "-9.6%"},
      {"smiles": "CCOc1ccc(C(=O)Nc2nccs2)cc1[N+](=O)[O-]", "inhibition": "0.78%"},
      {"smiles": "Cc1ccc(N2CCN(/N=C/c3cccs3)CC2)cc1", "inhibition": "-29.6%"},
      {"smiles": "Cc1[nH]c2ccccc2c1/C=N\\NC(=O)Cn1nnc(-c2ccccc2)n1", "inhibition": "54.8% (active)"},
      {"smiles": "CC(C)NC(=S)NN=C1CCCCCCCCCCC1", "inhibition": "54.9% (active)"},
      {"smiles": "O=C(Nc1ccccc1Cl)O/N=C(/c1ccccc1)c1ccccn1", "inhibition": "-15.9%"},
      {"smiles": "O=C(Oc1cccnc1)c1cc2ccccc2oc1=O", "inhibition": "-6.4%"},
      {"smiles": "CC(=NCc1ccco1)c1c(C(F)(F)F)[nH]n(-c2nc3ccccc3s2)c1=O", "inhibition": "-91.3%"},
      {"smiles": "CCOC(=O)CN/C=C(\\C#N)c1ccc(F)cc1", "inhibition": "-15.5%"},
      {"smiles": "COc1ccccc1N1CCN(C(=O)CSc2ncnc3c2cnn3-c2ccc(C)c(C)c2)CC1", "inhibition": "-19.6%"},
      {"smiles": "CCN(CC)CCNC(=O)CCCCCn1c(=O)[nH]c2cc(C(=O)OC)ccc2c1=O", "inhibition": "-103%"},
      {"smiles": "CC(C)CNC(=O)CC(c1ccccc1)c1c(O)ccc2ccccc12", "note": "(stereo not given)", "inhibition": "-74.9%"},
      {"smiles": "CCn1c(SCC(=O)Nc2ccc(S(=O)(=O)Nc3onc(C)c3C)cc2)nnc1-c1ccccc1", "inhibition": "-78.3%"},
      {"smiles": "CCOc1cc(/C=C(/C#N)c2ccc(Cl)cc2)cc(Cl)c1OCC(=O)O", "inhibition": "50.5% (active)"},
      {"smiles": "O=C(CCS(=O)(=O)Cc1ccccc1)Nc1ccc2c(c1)OCCO2", "inhibition": "-23.4%"},
      {"smiles": "Clc1ccc(-c2nnc(SCc3nc4ccccc4s3)o2)cc1", "inhibition": "8.94%"},
      {"smiles": "Cc1ccc(N2CCN(C3=NC(=O)/C(=C\\c4cccs4)S3)CC2)cc1", "inhibition": "76.7% (active)"},
      {"smiles": "COc1cc(-n2c(C)nc3cc(C(=O)NCc4ccco4)ccc32)cc(OC)c1OC", "inhibition": "8.54%"},
      {"smiles": "O=C(/C=C/c1ccc(Cl)cc1)N1CCN(c2ccccc2[N+](=O)[O-])CC1", "inhibition": "37.4%"},
      {"smiles": "CCOC(=O)Nc1ccc(S(=O)(=O)N(C)C(C)C)cc1", "inhibition": "-5.03%"},
      {"smiles": "c1ccc(-c2cc(N3CCCCC3)c3ccccc3n2)cc1", "inhibition": "50.5% (active)"},
      {"smiles": "COC(=O)Cn1c(O)c(N=NC(=O)OC)c2ccccc21", "inhibition": "-10.4%"},
      {"smiles": "O=C(NCCc1csc(-c2ccccc2)n1)c1ccccc1F", "inhibition": "18.7%"},
      {"smiles": "Cc1nc2ccccc2c(C)c1C(=O)c1ccc(F)cc1", "inhibition": "-9.43%"},
      {"smiles": "O=C1C=CC(=O)N1c1ccc(N2CCCCC2)cc1", "inhibition": "2.8%"},
      {"smiles": "CCOC(=O)CN(C)S(=O)(=O)c1ccc(-c2cc(C(=O)OC)sc2C(F)(F)F)cc1", "inhibition": "17.5%"},
      {"smiles": "CCC(=O)Nc1ccc(C(=O)N2CCN(C(=O)c3ccco3)CC2)cc1", "inhibition": "50.8% (active)"},
      {"smiles": "Cc1ccccc1C(=O)OC1OC(=O)C(Cl)=C1Nc1ccccc1", "note": "(stereo not given)", "inhibition": "-2.86%"},
      {"smiles": "CC(=O)c1c(N)n(C)c(=O)n(C)c1=O", "inhibition": "-24.4%"},
      {"smiles": "CSCCC(NS(=O)(=O)c1ccc2c(c1)oc(=O)n2C)C(=O)NC1CCCc2ccccc21", "note": "(stereo not given)", "inhibition": "30.2%"},
      {"smiles": "CCN(CC(=O)NCCc1ccccc1)S(=O)(=O)c1ccccc1", "inhibition": "13.4%"},
      {"smiles": "CC(=O)c1ccc(NC(=O)N[C@@H](Cc2ccccc2)C(=O)O)cc1", "inhibition": "5.25%"},
      {"smiles": "O=c1cc(O)c(-c2cccc(C(F)(F)F)c2)c(Cl)[nH]1", "inhibition": "27.3%"},
      {"smiles": "CSCc1cc(N(C)C)nc(SCc2ccc(Cl)cc2Cl)n1", "inhibition": "8.94%"},
      {"smiles": "C=CCNc1nc(Nc2ccc(Cl)cc2)nc(OC)n1", "inhibition": "-20.2%"},
      {"smiles": "COC(=O)c1sccc1NC(=O)CC1C(=O)NCCN1C(=O)Nc1ccc(F)cc1F", "note": "(stereo not given)", "inhibition": "-15.5%"},
      {"smiles": "O=C(Oc1cccc(NC2=NS(=O)(=O)c3ccccc32)c1)c1ccncc1", "inhibition": "-20.9%"},
      {"smiles": "Cc1cc(NC(=O)/C=C/C(=O)N(CC(=O)NC2CCCC2)c2ccc(F)cc2)no1", "inhibition": "1.62%"},
      {"smiles": "NS(=O)(=O)c1ccc(CNC(=O)c2cnccn2)cc1", "inhibition": "-9.46%"},
      {"smiles": "C=CCn1c(-c2ccc(Cl)cc2)ccc(C#N)c1=O", "inhibition": "-6.13%"},
      {"smiles": "CCCCC(CC)CNC(=O)CCCCn1c(=O)[nH]c2ccsc2c1=O", "note": "(stereo not given)", "inhibition": "13.6%"},
      {"smiles": "CC(C)N(Cc1ccccc1)C(=S)Nc1ccc(OC(F)F)cc1", "inhibition": "18.2%"},
      {"smiles": "CCOc1cc(/C=N/O)cc(Br)c1OC", "inhibition": "2.94%"},
      {"smiles": "C#CCSc1nnc(-c2sc3ccccc3c2Cl)o1", "inhibition": "50.5% (active)"},
      {"smiles": "CCCc1cc(-c2n[nH]c(=S)n2Cc2ccccc2)cs1", "inhibition": "67.9% (active)"},
      {"smiles": "O=C(Cn1cncn1)N/N=C/c1c2ccccc2cc2ccccc12", "inhibition": "-113%"},
      {"smiles": "O=C(COC(=O)c1cnccn1)Nc1cccc2ccccc12", "inhibition": "-43.3%"},
      {"smiles": "Cc1ccc(NC2=C(Cl)C(=O)OC2OC(=O)c2ccccc2C)cc1", "note": "(stereo not given)", "inhibition": "66.5% (active)"},
      {"smiles": "O=c1cc(-c2ccccc2)nc(N2CCCCC2)[nH]1", "inhibition": "-13.8%"},
      {"smiles": "O=[N+]([O-])c1ccc(N2CCN(S(=O)(=O)c3ccc4ccccc4c3)CC2)cc1NCc1ccco1", "inhibition": "-59%"},
      {"smiles": "O=c1c2ccccc2c(-c2ccccc2)nn1Cc1ccccc1", "inhibition": "11.2%"},
      {"smiles": "O=C(NC(=S)Nc1cccc2c(O)cccc12)c1cccc(Br)c1", "inhibition": "-4.46%"},
      {"smiles": "CCn1c(/C=C/Nc2ccccc2)[n+](CC)c2ccc(C(=O)OCC(F)(F)F)cc21", "inhibition": "52% (active)"},
      {"smiles": "O=P(O)(CP(=O)(c1ccccc1)c1ccccc1)c1ccccc1O", "inhibition": "-11.7%"},
      {"smiles": "Cc1ccc(OCCCn2c(=O)oc3ccccc32)cc1", "inhibition": "21.8%"},
      {"smiles": "O=C(Nc1ccc2c(c1)CCC2)c1cccc(S(=O)(=O)N2CCN(c3ccc(F)cc3)CC2)c1", "inhibition": "-32.9%"},
      {"smiles": "Nc1ccccc1SC(C[N+](=O)[O-])c1ccccc1", "note": "(stereo not given)", "inhibition": "2.09%"},
      {"smiles": "O=C1Nc2ccc([N+](=O)[O-])cc2C1=Nc1cccc(CO)c1", "inhibition": "21.2%"},
      {"smiles": "S=c1[nH]nc(-c2cccs2)n1/N=C/c1cn(-c2ccccc2)nc1-c1ccc(Cl)cc1", "inhibition": "-33.4%"},
      {"smiles": "Cc1nc(-c2ccccc2)sc1C(=O)/C=C/c1ccccc1", "inhibition": "-0.94%"},
      {"smiles": "CCOc1c(CNCc2ccc(C(=O)O)cc2)cccc1OC", "inhibition": "-12%"},
      {"smiles": "Cc1cc(-c2ccc(/C=N/n3cnnc3)o2)c([N+](=O)[O-])cc1C", "inhibition": "34.4%"},
      {"smiles": "O=C(CSc1ccc(C(F)(F)F)cc1[N+](=O)[O-])NCCOc1ccccc1", "inhibition": "-9.45%"},
      {"smiles": "CC(O)C(NS(=O)(=O)c1ccc(Cl)cc1)C(=O)OCc1cc([N+](=O)[O-])cc2c1OCOC2", "note": "(stereo not given)", "inhibition": "-6.26%"},
      {"smiles": "C=CCn1c(SCc2cccc(F)c2)nc2cc(C(=O)N3CCC(C(N)=O)CC3)ccc2c1=O", "inhibition": "-22.9%"},
      {"smiles": "Nc1c(Cl)cc(S(N)(=O)=O)cc1S(N)(=O)=O", "inhibition": "-2.3%"},
      {"smiles": "COc1ccc(-c2cc(C3CCN(c4ncccc4[N+](=O)[O-])CC3)[nH]n2)cc1", "inhibition": "10.5%"},
      {"smiles": "COc1ccc(C(=O)Nc2ccc(S(=O)(=O)Nc3onc(C)c3C)cc2)cc1OC", "inhibition": "29.6%"},
      {"smiles": "COCCN(Cc1cc2cc3c(cc2nc1Cl)OCO3)C(=O)c1cccc(C)c1", "inhibition": "24.9%"},
      {"smiles": "Cc1ccsc1/C=C1\\SC(N2CCOCC2)=NC1=O", "inhibition": "15.5%"},
      {"smiles": "Cc1csc(NC(=O)c2ccc(-c3ccc(Cl)cc3Cl)o2)n1", "inhibition": "-95.3%"},
      {"smiles": "CCCN(C(=O)CSc1nnnn1C)c1c(N)n(Cc2ccccc2)c(=O)[nH]c1=O", "inhibition": "-5.69%"},
      {"smiles": "CCNC(=O)N1c2ccccc2Sc2ccccc21", "inhibition": "-4.08%"},
      {"smiles": "O=c1cc(N2CCCCC2)c(-c2ccccc2)nn1Cc1cccc(F)c1", "inhibition": "55.9% (active)"},
      {"smiles": "Nc1nc(-c2sc3nc4c(cc3c2N)CCCC4)nc(N2CCOCC2)n1", "inhibition": "-253%"},
      {"smiles": "O=C(NCCNc1ccc([N+](=O)[O-])cc1)c1cccc2c(Br)cccc12", "inhibition": "-5.43%"},
      {"smiles": "NNC(=O)c1cccc(COCC(F)(F)C(F)F)c1", "inhibition": "20.4%"},
      {"smiles": "CNC(=O)c1csc(Cc2c(Cl)sc3ccc(Cl)cc23)n1", "inhibition": "0.86%"}
    ]}
  ]
}
